Source: PubChem (National Center for Advancing Translational Sciences (NCATS))
ELG1 DNA repair = qHTS screen for small molecules that inhibit ELG1-dependent DNA repair in human embryonic kidney (HEK293T) cells expressing luciferase-tagged ELG1; AID 504467, 2011; Potency, µM (doses to about 46.1 µM), without a hit: at the top dose activity change, negative = inhibition, actives largely listed as inhibitors; 2.3% of 330,000 active; HEK293T ELG1-luciferase reporter, luminescence, 16 h; DNA damage induced by 5-fluorouridine; further: potency means the concentration at half of the fitted maximal effect; nearly all actives have a fitted effect of over 55% in size
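Overnight (16 hr) co-exposure of 2,000 cells/well to 5-fluorouridine and compound at 37 °C preceded detection. Luciferase was quantified via ONE-Glo luminescence; loss of signal denotes inhibition.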
HT1080 IDH1KD tx = qHTS for induction of synthetic lethality in tumor cells producing 2HG: qHTS for the HT-1080-IDH1KD cell line. HT-1080 IDH1 knockdown viability, ATP luminescence, 48 h. Potency, µM (highest dose often 46.1 µM), inactives show at the highest dose activity, negative = toxicity, most hits filed as cytotoxic. 2% of 360,000 active;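 further: potency means the concentration at half of the fitted maximal effect; 0% = DMSO wells and -100% = cell-free medium wells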
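In this qHTS, HT-1080 cells depleted of IDH1 are exposed for 48 h at 37 °C to compound titrations. Toxicity is scored from CellTiter-Glo luminescence, with DMSO as full viability and medium alone as none.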
DT40 TDP1 CPT = qHTS for Inhibitors of human tyrosyl-DNA phosphodiesterase 1 (TDP1): qHTS in cells in presence of CPT; chicken DT40 Tdp1-/-;hTDP1 cells + 20 nM CPT, ATP luminescence, 48 h; Potency, µM (highest dose often 46.2 µM), for inactives: at the highest dose activity change, negative = growth inhibition, hits mostly inhibitors; 12% of 420,000 active; further: potency means the concentration at half of the fitted maximal effect; nearly all actives have a fitted effect of over 55% in size
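Chicken DT40 Tdp1-/- cells complemented with human TDP1, 400 cells/well, exposed to compounds plus 20 nM camptothecin for at least 48 h at 37 C; viability read as ATP content by CellTiter-Glo luminescence.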
IL-1B inflam inh = qHTS for Inhibitors of Inflammasome Signaling: IL-1-beta AlphaLISA Primary Screen | THP-1 LPS/ATP IL-1B secretion, AlphaLISA, 16 h; hits give low values | activity change, % at 57.5 µM | 4.7% of 360,000 active; in the data active means activity change below about -50%; inconclusive means mostly about -30% to -49%
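Secreted IL-1B measured by AlphaLISA bead assay after 16 h compound exposure of THP-1 cells; compounds (final up to 57.5 uM) added 1 h before LPS (250 ng/mL) and ATP (1.25 mM) stimulation; lower signal means less secretion.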
HT1080-NT tox = qHTS for induction of synthetic lethality in tumor cells producing 2HG: qHTS for the HT-1080-NT fibrosarcoma cell line | HT-1080-NT fibrosarcoma viability, CellTiter-Glo ATP luminescence, 48 h | Potency, µM (doses to about 46.1 µM), without a hit: top-dose activity, negative = less viability, hits mostly cytotoxic | 1.6% of 360,000 active | AID 686970, 2013;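 further: NT is the 2HG producing partner of a matched IDH1 knockdown line; potency means the concentration at half of the fitted maximal effect; 0% = DMSO-treated cells and -100% = media-only wells without cells; nearly all actives have a fitted effect of over 55% in size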
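Compounds were tested in concentration-response format on HT-1080-NT cells for 48 hours at 37 degrees C. Cell viability came from CellTiter-Glo luminescence; curves were classified by r2, response magnitude and activity.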
DT40 TDP1 no CPT = qHTS for Inhibitors of human tyrosyl-DNA phosphodiesterase 1 (TDP1): qHTS in cells in absence of CPT. AID 686978, 2013. DT40 Tdp1-/- hTDP1 cells, no CPT, ATP luminescence, 48 h. Potency, µM (series often up to 46.2 µM), for inactives: at the top dose activity change, negative = growth inhibition, most hits filed as inhibitors. 15% of 420,000 active; further: potency means the concentration at half of the fitted maximal effect; nearly all actives have a fitted effect of over 55% in size
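Seeded 400 DT40-hTDP1 cells/well (vehicle DMSO, no 20 nM CPT); pinned compounds; ≥48 hr at 37 °C; CellTiter-Glo luminescence as viability measure.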
Active calls of the source: *; ? = inconclusive; . = not tested or not shown; [ ] = another dose, or the depositor's remark. The list is not random: actives were taken first. Their share in the collection is about 19%. Unless noted, the call rests on the fitted dose curve; in most records, active means well fitted curve in the direction sought with a large enough effect; inconclusive means small, poorly fitted or top-dose-only effect, or another doubt; inactive means no such curve, though single readings can be large; an effect the other way counts as inactive or inconclusive. Unless noted, on the % scale 0 is the no-effect control and ±100 the full control effect.

SMILES	ELG1 DNA repair	HT1080 IDH1KD tx	DT40 TDP1 CPT	IL-1B inflam inh	HT1080-NT tox	DT40 TDP1 no CPT
CCCCCOC(=O)c1[nH]c2c(c1C)C(=O)CC(c1ccco1)C2 (stereo not given)	-1%	0.016µM*	0.18µM*	79	0.1µM*	0.16µM*
COc1cc(Nc2c3c(nc4ccccc24)CCC3)cc(OC)c1OC	-1%	2.1µM*	1.8µM*	6	1.5µM*	2.1µM*
O=C1Nc2c(ccc(Cl)c2Cl)C(=O)C1(F)c1ccccc1 (stereo not given)	?	-14%	-16%	-99*	-4%	-29%
Cc1ccc(S(=O)(=O)N2CCN(c3nc(-n4ccnn4)nc4ccccc34)CC2)cc1	.	12%	13µM*	.	20%	16µM*
CCCc1nc2oc3c(NCC(C)O)ncnc3c2c2c1CCCC2 (stereo not given)	23µM*	-4%	?	0	0%	?
COC(=O)c1scc(-c2ccccc2)c1S(=O)(=O)Nc1cccc(C)c1C	.	.	?	.	.	26µM*
COc1cccc(CNC(=O)c2ccc(NC(=O)C3=CSCCO3)cc2)c1	?	-1%	?	-12	2%	-16%
Cc1ccc(C)c(NC(=O)C(c2ccccc2)N2CCOCC2)c1 (stereo not given)	-1%	17%	4%	-14	9%	-4%
CC(=O)Nc1ccc(NC(=O)c2ccc(C3SCC(=O)N3CCc3ccccc3)cc2)cc1 (stereo not given)	23µM*	-3%	-16%	-5	-8%	-24%
Cc1cc(C)n(CCNC(=O)c2cc(COc3ccc(F)cc3Cl)on2)n1	-28%	-1%	?	0	6%	?
O=C(CCNS(=O)(=O)c1ccccc1)NNC(=O)C1COc2ccccc2O1 (stereo not given)	1%	6%	12%	6	5%	-4%
Cn1c(=O)oc2cc(S(=O)(=O)NCCC(=O)NC3CCCc4ccccc43)ccc21 (stereo not given)	-2%	-28%	-17%	9	2%	-9%
CC1CCC(C(C)C)C(OC(=O)COC(=O)c2cccn2C)C1 (stereo not given)	-27%	1%	1%	-16	10%	-7%
Cc1ccc(NC(=O)CSc2ccccc2NC(=O)c2ccccc2Cl)cc1Cl	23µM*	-7%	?	0	-7%	18µM*
CC(C)=CCOc1ccc([C@@H]2COc3c(ccc4c3C=CC(C)(C)O4)C2)c(O)c1	.	?	16µM*	-20	?	21µM*
Cc1cc(N2CCN(C)CC2)nc2ccc(NC(=O)Nc3cccc(Cl)c3)cc12	.	.	8.2µM*	.	.	4.6µM*
NC(=O)NC(=O)COC(=O)c1ccc2c(c1)C(=O)N(Cc1ccccc1)C2=O	6%	-9%	-3%	41	22%	-11%
COc1cccc(OCC(O)CN2CCN(C(c3ccccc3)c3ccccc3)CC2)c1 (stereo not given)	.	-12%	?	-7	-10%	13µM*
OC[C@H]1NC[C@@H](O)[C@@H](O)[C@H]1O	.	.	-5%	.	.	-14%
Cc1ccc2onc(CC(=O)N3CCN(c4ccc(F)cc4)CC3)c2c1	.	.	15µM*	.	.	?
COc1ccc(OC)c(NCc2cccn2-c2nnc(N3CCC(C)CC3)s2)c1	.	.	2.9µM*	.	.	2.6µM*
Cn1cccc1/C=N/NC(=O)CNc1ccc2ccccc2c1	?	-3%	12%	.	-19%	-17%
Cc1nc2sccn2c(=O)c1S(=O)(=O)NCC(C)c1ccccc1 (stereo not given)	10%	-4%	-10%	5	-8%	-15%
